Assay results reported in ChEMBL document CHEMBL3433997, “St. Jude Leishmania screening dataset” (2016).

Tests used:
Format in all cases: functional
[1] = biological target: Solute carrier family 2, facilitated glucose transporter member 1 (Homo sapiens) (UniProt P11166); assay: ST_JUDE_LEISH: Cytotoxicity at 2uM final concentration against transgenic Leishmania Mexicana promastigotes LmGLUT1 that are glucose transport deficient and complemented with the human glucose transporter GLUT1. Activity is measured by DNA content using SYBR green in vitro
Solute carrier family 2, facilitated glucose transporter member 1 (Homo sapiens), sequence (P11166 whole entry): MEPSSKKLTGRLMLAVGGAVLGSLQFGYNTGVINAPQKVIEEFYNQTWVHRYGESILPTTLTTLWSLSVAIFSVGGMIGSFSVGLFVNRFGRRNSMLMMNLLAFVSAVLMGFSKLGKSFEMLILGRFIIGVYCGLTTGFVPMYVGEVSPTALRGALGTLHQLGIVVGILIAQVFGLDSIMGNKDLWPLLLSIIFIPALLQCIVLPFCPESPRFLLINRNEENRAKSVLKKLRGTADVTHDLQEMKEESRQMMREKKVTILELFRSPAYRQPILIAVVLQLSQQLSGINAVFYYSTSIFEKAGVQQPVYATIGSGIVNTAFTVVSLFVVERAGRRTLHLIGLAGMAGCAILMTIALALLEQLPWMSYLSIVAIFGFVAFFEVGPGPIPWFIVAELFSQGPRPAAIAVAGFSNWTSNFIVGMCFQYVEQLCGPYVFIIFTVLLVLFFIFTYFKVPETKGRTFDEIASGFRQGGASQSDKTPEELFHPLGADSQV

[2] = biological target: Hexose transporter 1 (Plasmodium falciparum) (UniProt O97467); assay: ST_JUDE_LEISH: Cytotoxicity at 2uM final concentration against transgenic Leishmania Mexicana promastigotes LmPfHT that are glucose transport deficient and complemented with the Plasmodium falciparum hexose transporter. Activity is measured by DNA content using SYBR green in vitro
[3] = biological target: Glucose transporter (Leishmania mexicana) (UniProt O61059); assay: ST_JUDE_LEISH: Cytotoxicity at 2uM final concentration against transgenic Leishmania Mexicana promastigotes LmGT2 that are glucose transport deficient and complemented with the L. Mexicana glucose transporter 2. Activity is measured by DNA content using SYBR green in vitro

SMILES | inhibition [1] | inhibition [2] | inhibition [3]
CN1CCN(c2ccnc3ccc(NC(=O)Nc4cccc5c(Br)cccc45)cc23)CC1 | 0.91% | 3.33% | 2.86%
Cc1c(NCCCNCc2cc(Cl)cc(Cl)c2Cl)[nH]c2ccccc2c1=O | 10.6% | 9.36% | 8.22%
O=C(C=Cc1ccc(Cl)c(Cl)c1)NCCCCCN1CCC(CCCNC(=O)C2CC2c2ccccc2)CC1 (centres undefined) | 1.26% | 0.65% | 1.16%
CN1CCCC1CCNCc1ccc(-c2ccc(CNCCc3ccccc3)cn2)cc1 (centres undefined) | 1.95% | 2.41% | 4.27%
CC(C)(C)C1CC(=O)CC2C(=O)N(C3CCCCC3)C(=O)C21 (centres undefined) | 4.51% | 2.76% | 3.68%
O=C(N[C@@H](Cc1ccccc1)C(=O)NCCN1CCCCC1)c1ccc(O)c(-c2ccc(Cl)c(Cl)c2)c1 | 1.95% | 3.59% | 0.78%
CCCCCCCN1CCC(CC(=O)Nc2ccnc3ccc(OC)cc23)C(CC)C1 (centres undefined) | -2.12% | -1.03% | -0.31%
COc1cc2c(cc1OCCN1CCC(N3CCCCC3)CC1)N(C(=O)/C=C/c1ccccc1OC(F)(F)F)CC2 | 2.32% | 5.04% | 3.58%
COc1ccc(Nc2c3ccc(Cl)cc3nc3ccc(OC)cc23)cc1 | 2.45% | 4.25% | 0.01%
COc1ccc(-c2ccc(NC(=O)c3cccc(F)c3)cc2)cc1CNC(C)C | 0.72% | -0.6% | -2.2%
COc1ccc2nc(N3CCN(C(=O)OC(C)(C)C)CC3)nc(NCCCc3ccccc3)c2c1 | 28.4% | 23.1% | 8.03%
Cc1ccc2[nH]c(/C=C/c3cccc4cc[nH]c34)nc2c1 | 4.9% | 4.05% | 0.48%
COc1ccc(C=C2SC(=N)N(c3ccccc3OC)C2=O)cc1 | 6.44% | 5.54% | 6.86%
Cc1nn(CC(O)Cn2c3ccc(Br)cc3c3cc(Br)ccc32)c(C)c1Br (centres undefined) | -0.46% | -3.23% | -0.3%
CCCCCCOc1ccc(C(=O)NCCCC2CCN(CCCCCNC(=O)C=Cc3ccc(Cl)c(Cl)c3)CC2)cc1 | 2.75% | 4.46% | 3.91%
COc1c(O)cc2oc(-c3ccc(O)cc3)cc(=O)c2c1O | 1.18% | 1.7% | 3.31%
Nc1c2c(nc3ccc(NC(=O)c4ccc([N+](=O)[O-])cc4)cc13)CCCC2 | -1.93% | -0.82% | -1.11%

SMILES | inhibition [1] | inhibition [2] | inhibition [3]
CCN(CC)/C(=N/C(=N)Nc1ccc(Br)cc1)NCCCCCCN/C(=N\C(=N)Nc1ccc(Br)cc1)N(CC)CC | -1.08% | 0.19% | -0.11%
COc1cc(Cc2cnc(N)nc2N)cc(OC)c1OCCNC(=O)[C@@H](N)CCC(=O)O | -0.69% | 0% | 0.12%
O=C(Nc1ccsc1C(=O)NC1CCCCC1)c1ccc(F)cc1 | 0.07% | -1.32% | -0.45%
CCCN(CC1CC1)c1ncc(-c2ccccc2CNCc2ccccc2O)cn1 | 11.8% | 8.72% | 4.56%
O=C(/C=C/c1ccc(Cl)c(Cl)c1)NCCCCCCN1CCN(C(=O)Nc2cc(F)cc(F)c2)CC1 | 5.47% | 5.75% | 7.38%
CCOC(=O)NOC(C(=O)O)c1ccccc1 (centres undefined) | 2.01% | -0.31% | 0.52%
COc1ccc(CCC(C)(C)NCC(O)c2cccc(C(F)(F)F)c2)cc1 (centres undefined) | 3.28% | 3.58% | 5.12%
N=C(N)NN=CC(=O)Nc1cc([N+](=O)[O-])cc([N+](=O)[O-])c1 | 8.23% | 7.12% | 6.66%
COc1ccccc1N1CCN(CCCCNC(=O)c2ccc(NC(=O)c3cc(Cl)cc(Cl)c3)cc2)CC1 | 2.07% | 3.24% | 2.92%
CCOC(=O)c1[nH]c2cc(Cl)cc(Cl)c2c1/C=C/C(=O)Nc1ccc(-c2cnc(NC(C)=O)[nH]2)cc1 | -1.61% | -2.31% | -1.73%
CCC(C)NS(=O)(=O)c1ccc2nc(Nc3ccc(C)c(Cl)c3)n([C@H](C)C(C)(C)C)c2c1 (some centres undefined) | 2.63% | 2.57% | 0.57%
Cc1nc(C)c(-c2ccc(Oc3cccc(OC(F)(F)F)c3)cc2)c(O)c1Cl | 2.22% | 2.75% | 2.84%
Cc1nc(-c2ccc(-c3ccc(C(=O)Nc4ccc(C(C)C)c(OCCN(C)C)c4)cc3)c(C)c2)no1 | 4.64% | 2.76% | 2.51%
COc1c(C2CCN(CCCCNC(=O)c3cc(-c4ccc(Cl)cc4)[nH]c3C)CC2)ccc2c1CCCC2 | 3.66% | 4.04% | 4.31%
COc1ccc(-c2cccc(NC(=O)c3cccc(Cl)c3)c2)cc1CN1CCC(O)CC1 | 8.59% | 6.33% | 5.34%
Cc1cc(NC(=O)NCCN2CCC(NC(=O)c3ccc(C(F)(F)F)cc3)CC2)c2ccccc2n1 | 0.67% | 0.01% | -0.57%
